# Test results as given in PubChem BioAssay (EPA / NIEHS).
# Results filed as inconclusive are left out. The source made the active and inactive calls. Rule for the calls: active = hit-call score of the fitted dose curve at least 0.9, where 1 is the maximum; inconclusive = response in the unintended direction; inactive = score below 0.9.
# Read-out: ABC Transporter (ABCB1), ABCB1 (gene 5243)
# Experiment: CLD_ABCB1_48hr: CellzDirect (CLD) Gene Expression Assay for ABC Transporter (ABCB1) at 48 hours (AID 2283695);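 for AC50: potency for induction meaning increase of mRNA over DMSO vehicle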
# Procedure: CLD_48hr is a cell-based, multiplexed-readout assay that uses hepatocyte, a human liver primary cell, with measurements taken at 48 hours after chemical dosing in a 96-well plate.CLD_ABCB1_48hr is one of 16 assay component(s) measured or calculated from the CLD_48hr assay. It is designed to make measurements of mRNA induction, a form of inducible reporter, as detected with chemiluminescence signals by Quantitative Nuclease Protection Assay (qNPA) technology.Data from the assay component CLD_ABCB1_48hr was analyzed at the endpoint, CLD_ABCB1_48hr, in the positive analysis fitting direction relative to DMSO as the negative control and baseline of activity. Using a type of inducible reporter, gain-of-signal activity can be used to understand changes in the reporter gene as they relate to the gene ABCB1. Furthermore, this assay endpoint can be referred to as a primary readout. To generalize the intended target to other relatable targets, this assay endpoint is annotated to the transporter intended target family, where subfamily is ABC transporter.
# Human hepatocyte cultures were treated daily for two consecutive days with fresh dosing solutions containing appropriate concentrations of the 320 ToxCast chemicals (chemical identities were blinded to CellzDirect and other ToxCast collaborators), vehicle control (0.2% DMSO), and positive control inducers as summarized in Table 1. Due to the large number of treatment groups and chemicals examined, the ToxCast chemicals were divided into two groups (spanning two independent cultures of hepatocytes from separate donor preparations (Hu778: ToxCast plates 1 and 2; Hu776: ToxCast plates 3 and 4). Each preparation of human hepatocyte cultures was treated with respective vehicle control, medium only control, set of six positive controls/reference chemicals for the five hepatic receptor pathways, and a subset of eight of the ToxCast chemicals (indoxacarb, pyrithiobac-sodium, norflurazon, cyhalofop-butyl, methomyl, thiram, acetochlor, and propiconazole). These replicate data, coupled with internal replicates designed within the blinded ToxCast chemical library, provided additional data to evaluate interindividual differences between hepatocyte preparations and their potential impact on chemical profiles.Cell morphology and integrity were evaluated using phase-contrast microscopy as an indicator of hepatocyte cell health (Tyson & Green, 1987). Cultures for each treatment group (i.e., media, vehicle [0.2% DMSO], positive control inducers [multiple concentrations], and the ToxCast chemicals [multiple concentrations]) were observed and cell morphology was assessed relative to vehicle control cultures at each harvest time point (0, 6, 24, or 48 h). […] Images were evaluated at the conclusion of the study to assess changes in cell integrity and account for the effects of chemical exposure on uncharacteristic changes in concentration-dependent gene expression profiles. The results from these determinations of apparent cytotoxicity were annotated (yes/no) alongside the corresponding qNPA data for reference.At the conclusion of each treatment period, hepatocyte cultures (96-well) were washed with 1 volume of HBSS, lysed by addition of 25 ul ArrayPlate lysis buffer (HTG, Tucson, AZ), and 70 ul/well of Denaturation Oil, denatured by incubation at 95C for 10 min, and frozen at approximately -70C until analysis by nuclease protection assay (qNPA) (Roberts et al., 2007). For qNPA analysis, cell lysates were thawed at 50C for approximately 30 min, qNPA probes were added, and samples were incubated at 95C for 10 min to begin the detection process by denaturing the target RNA, dissociating the duplexes and secondary structure hybridization. At the conclusion of the hybridization period, S1 nuclease reagent was added to each sample to digest all nonprotected nucleotides at 50C for 60-90 min. […]
Structure (SMILES),outcome,AC50
O=C(O)CCCOc1ccc(Cl)cc1Cl,inactive,–
ClC1C(Cl)C(Cl)C(Cl)C(Cl)C1Cl (stereo not drawn),inactive,–
CC1(c2ccc(Oc3ccccc3)cc2)OC(=O)N(Nc2ccccc2)C1=O (stereo not drawn),inactive,–
O=[N+]([O-])/N=C1\NCCN1Cc1ccc(Cl)nc1,inactive,–
CC(C)(C)C(O)/C(=C\c1ccc(Cl)cc1Cl)n1cncn1 (stereo not drawn),–,31.3 µM (active)
CCc1ccc(C(=O)NN(C(=O)c2cc(C)cc(C)c2)C(C)(C)C)cc1,inactive,–
COP(=O)(OC)OC=C(Cl)Cl,inactive,–
CNC(=O)/C=C(\C)OP(=O)(OC)OC,inactive,–
O=C(O)C(F)(F)C(F)(F)C(F)(F)C(F)(F)C(F)(F)C(F)(F)C(F)(F)F,inactive,–
CNC(=O)Oc1cccc(N=CN(C)C)c1,inactive,–
O=C(O)COc1ccc(Cl)cc1Cl,inactive,–
CNC(=O)Oc1ccccc1OC(C)C,inactive,–
COC(=O)c1ccccc1S(=O)(=O)NC(=O)Nc1nc(C)nc(OC)n1,inactive,–
CCOCN(C(=O)CCl)c1c(C)cccc1CC,inactive,–
CNC(=O)CSP(=S)(OC)OC,inactive,–
COP(=S)(OC)Oc1ccc([N+](=O)[O-])cc1,inactive,–
CCS(=O)(=O)c1cccnc1S(=O)(=O)NC(=O)Nc1nc(OC)cc(OC)n1,inactive,–
CCC(C)(C)C(=O)OC1=C(c2ccc(Cl)cc2Cl)C(=O)OC12CCCCC2,inactive,–
C#CCN1C(=O)COc2cc(F)c(N3C(=O)C4=C(CCCC4)C3=O)cc21,inactive,–

Structure (SMILES),outcome,AC50
CC(C)N(C(=O)COc1nnc(C(F)(F)F)s1)c1ccc(F)cc1,inactive,–
CCCN(CCOc1c(Cl)cc(Cl)cc1Cl)C(=O)n1ccnc1,–,20 µM (active)
COc1cc(OC)nc(NC(=O)NS(=O)(=O)c2cc(NC=O)ccc2C(=O)N(C)C)n1,inactive,–
N#CN,inactive,–
CC(C)(C)C(O)C(Oc1ccc(Cl)cc1)n1cncn1 (stereo not drawn),inactive,–
Cc1[nH]c(=O)n(C(C)(C)C)c(=O)c1Cl,inactive,–
C[C@H]1[C@H](c2ccc(Cl)cc2)SC(=O)N1C(=O)NC1CCCCC1,–,35.5 µM (active)
O=S(=O)(O)C(F)(F)C(F)(F)C(F)(F)C(F)(F)C(F)(F)C(F)(F)C(F)(F)C(F)(F)F,inactive,–
CCOC1Oc2ccc(OS(C)(=O)=O)cc2C1(C)C (stereo not drawn),inactive,–
O=S1OCC2C(CO1)C1(Cl)C(Cl)=C(Cl)C2(Cl)C1(Cl)Cl (stereo not drawn),–,29.4 µM (active)
Oc1cc(Cl)ccc1Oc1ccc(Cl)cc1Cl,inactive,–
CCN(CC)C(=O)SCc1ccc(Cl)cc1,inactive,–
CCCN(CCC)c1c([N+](=O)[O-])cc(C(F)(F)F)cc1[N+](=O)[O-],inactive,–
Cc1cc(C)nc(NC(=O)NS(=O)(=O)c2ccccc2C(=O)OC2COC2)n1,inactive,–
CCC(C)Nc1c([N+](=O)[O-])cc(C(C)(C)C)cc1[N+](=O)[O-] (stereo not drawn),inactive,–
CCC(C)(NC(=O)c1cc(Cl)c(C)c(Cl)c1)C(=O)CCl (stereo not drawn),inactive,–
CC[C@H](C)[C@H]1O[C@]2(C=C[C@@H]1C)C[C@@H]1C[C@@H](C/C=C(\C)[C@@H](O[C@H]3C[C@H](OC)[C@@H](O[C@H]4C[C@H](OC)[C@@H](O)[C@H](C)O4)[C@H](C)O3)[C@@H](C)/C=C/C=C3\CO[C@@H]4[C@H](O)C(C)=C[C@@H](C(=O)O1)[C@]34O)O2 (tested in a mixture with another compound),–,1.01 µM (active)
O=C1c2ccccc2C(=O)N1SC(Cl)(Cl)Cl,inactive,–
CCOc1nc(NC)nc(NC(=O)NS(=O)(=O)c2ccccc2C(=O)OC)n1,inactive,–
